From PubChem BioAssay
Compounds with a hit are over-represented: about 19% of the library has one in this group of screens.
HT1080-NT tox: kills 2HG-producing HT-1080-NT fibrosarcoma cells; HT-1080-NT fibrosarcoma viability, CellTiter-Glo ATP luminescence, 48 h; Potency, µM (highest dose often 46.1 µM), usual class: cytotoxic; 360,000 compounds, 1.6% hits; AID 686970;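 further: NT is the 2HG producing partner of a matched IDH1 knockdown line; nearly all actives have a fitted effect of over 55% in size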
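Read-out is CellTiter-Glo luminescence after 10 minutes at room temperature, following 48 hours' compound treatment of HT-1080-NT cells (750 cells/well, RPMI, 5% FBS, 37 degrees C).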
HT1080 IDH1KD tx: HT-1080 IDH1 knockdown cell toxicity (counter line). Potency, µM (highest dose often 46.1 µM), hits mostly cytotoxic. 360,000 compounds, 2% hits. AID 686971. HT-1080 IDH1 knockdown viability, ATP luminescence, 48 h
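CellTiter-Glo luminescence after 48 h compound exposure at 37 degrees C of IDH1-knockdown HT-1080 cells in 5% FBS RPMI. %Activity scaled between DMSO wells and cell-free media wells, with curves fitted and assigned curve classes.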
IL-1B inflam inh: inhibitors of inflammasome signaling (IL-1 beta secretion); THP-1 LPS/ATP IL-1B secretion, AlphaLISA, 16 h; active compounds read low; activity change, % at 57.5 µM; 360,000 compounds, 4.7% hits; AID 743279; in the data active means activity change below about -50%; inconclusive means mostly about -30% to -49%
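Secreted IL-1B measured by AlphaLISA bead assay after 16 h compound exposure of THP-1 cells; compounds (final up to 57.5 uM) added 1 h before LPS (250 ng/mL) and ATP (1.25 mM) stimulation; lower signal means less secretion.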
TDP1 cell CPT: DT40-hTDP1 cell growth loss with CPT | chicken DT40 Tdp1-/-;hTDP1 cells + 20 nM CPT, ATP luminescence, 48 h | Potency, µM (doses to about 46.2 µM), usual class: inhibitors | 420,000 compounds, 12% hits | AID 686979; further: nearly all actives have a fitted effect of over 55% in size
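Chicken DT40 Tdp1-/- cells complemented with human TDP1, 400 cells/well, exposed to compounds plus 20 nM camptothecin for at least 48 h at 37 C; viability read as ATP content by CellTiter-Glo luminescence.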
TDP1 cell noCPT: qHTS for Inhibitors of human tyrosyl-DNA phosphodiesterase 1 (TDP1): qHTS in cells in absence of CPT | Potency, µM (series often up to 46.2 µM), hits mostly inhibitors | 420,000 compounds, 15% hits | DT40 Tdp1-/- hTDP1 cells, no CPT, ATP luminescence, 48 h | AID 686978, 2013; further: nearly all actives have a fitted effect of over 55% in size
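Readout: luminescence from CellTiter-Glo after 30 min in the dark at RT. Cells: DT40 Tdp1-/- with stable hTDP1, 400/well. Exposure: compounds alone, ≥48 hr, 37 °C.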
Each line names hits and unclear results; the compound was inactive in the other large screens; ! = a repeat was not active. Unless noted, the call rests on the fitted dose curve; in most records, active means well fitted curve in the direction sought with a large enough effect; inconclusive means small, poorly fitted or top-dose-only effect, or another doubt; inactive means no such curve, though single readings can be large; an effect the other way counts as inactive or inconclusive.

COc1ccc(-c2csc3ncnc(NCCCO)c23)cc1	HT1080 IDH1KD tx inconclusive, IL-1B inflam inh inconclusive, TDP1 cell CPT inconclusive, TDP1 cell noCPT 8.2µM
c1ccc2cc(CSCc3nc4ccccc4[nH]3)ccc2c1	TDP1 cell noCPT inconclusive
COCC(=O)Nc1cc(C(=O)NC2Cc3ccccc3C2)cc2nc(-c3cccnc3)n(C)c12	none (no result: HT1080-NT tox, HT1080 IDH1KD tx, IL-1B inflam inh)
CCOC(=O)c1ccc(N2CCCCC2)c(NS(=O)(=O)c2cccc(C(F)(F)F)c2)c1	TDP1 cell CPT inconclusive, TDP1 cell noCPT inconclusive
CCCCCc1cc(=O)oc2c(C(CCN3CCCC(C)C3)c3ccc(OC)cc3)c(OC)cc(OC)c12 (stereo not drawn)	IL-1B inflam inh -54, TDP1 cell CPT inconclusive, TDP1 cell noCPT 23µM
Cc1cc([N+](=O)[O-])nn1CCCC(=O)Nc1cc(Oc2ccc(F)cc2)cc([N+](=O)[O-])c1	IL-1B inflam inh inconclusive, TDP1 cell CPT inconclusive, TDP1 cell noCPT inconclusive
C[C@@H](C(=O)Nc1nc(-c2ccccn2)cs1)N1C(=O)C2CCCCC2C1=O (stereo partly drawn)	TDP1 cell CPT inconclusive, TDP1 cell noCPT inconclusive
Cc1nnc(C)c2c(C)n(-c3ccccc3)c(C)c12	TDP1 cell CPT 23µM, TDP1 cell noCPT 23µM
COC(=O)c1ccccc1Sc1ncnc2onc(C)c12	HT1080-NT tox inconclusive, HT1080 IDH1KD tx inconclusive, IL-1B inflam inh -103, TDP1 cell CPT 15µM, TDP1 cell noCPT inconclusive
COc1cc(NC(=O)C2CC(c3ccccc3Cl)=NO2)cc(OC)c1OC (stereo not drawn)	HT1080-NT tox inconclusive, TDP1 cell CPT 16.4µM, TDP1 cell noCPT 23.1µM
CCOC(=O)c1c(N)sc2c1CCN(Cc1ccccc1)C2	TDP1 cell CPT inconclusive, TDP1 cell noCPT 15µM (no result: HT1080-NT tox, HT1080 IDH1KD tx, IL-1B inflam inh)
COc1ccc(S(=O)(=O)N2CCC(C(=O)NCc3cccs3)CC2)cc1	TDP1 cell noCPT inconclusive
COc1ccc(C(=O)c2cn(Cc3cccc(C)c3)c3cc4c(cc3c2=O)OCCO4)cc1OC	TDP1 cell CPT inconclusive, TDP1 cell noCPT 20.6µM (no result: HT1080-NT tox, HT1080 IDH1KD tx, IL-1B inflam inh)
CC(C)c1ccc(NC(=O)CN2C(=O)NC3(CCCCCCC3)C2=O)cc1	HT1080 IDH1KD tx inconclusive, TDP1 cell CPT 21µM, TDP1 cell noCPT 21µM
Cc1nnc(C)c2c(C)n(-c3ccccc3N)c(C)c12	TDP1 cell CPT 21µM, TDP1 cell noCPT inconclusive
Cc1nnc(NC(=O)CSc2nccn2Cc2ccccc2)s1	TDP1 cell noCPT inconclusive
COc1ccc([C@H]2C[C@@H](O)[C@H](n3cc(-c4ccc(F)cc4)nn3)CN2CC2CCCCC2)cc1	TDP1 cell CPT inconclusive, TDP1 cell noCPT 6.5µM
COc1ccc(CC2(CO)CCN(Cc3nc(C(C)C)cs3)CC2)cc1	TDP1 cell noCPT inconclusive
Cc1cc(Cl)cc(Cl)c1OCCCCN(C)C	HT1080 IDH1KD tx inconclusive, TDP1 cell CPT inconclusive, TDP1 cell noCPT 18µM
Cc1coc2cc3oc(=O)c(CC(=O)N[C@@H](CC(C)C)C(=O)O)c(C)c3cc12	none
CCOC(=O)C(CC)Sc1ccc2nnc(-c3cccnc3)n2n1 (stereo not drawn)	TDP1 cell CPT 14µM!, TDP1 cell noCPT inconclusive
COc1ccc(CCNC(=O)CCc2c(C)c3cc4c(C)coc4c(C)c3oc2=O)cc1OC	TDP1 cell CPT 20.6µM, TDP1 cell noCPT 8.2µM (no result: HT1080-NT tox, HT1080 IDH1KD tx, IL-1B inflam inh)
O=C(CSc1nc2c(c(=O)[nH]1)CCC2)Nc1ccccc1C(F)(F)F	none (no result: HT1080-NT tox, HT1080 IDH1KD tx, IL-1B inflam inh)
CC(C)Oc1ccc(Cn2c(=O)sc3ccccc32)cc1	none
CC(=O)Nc1ccc(NC(=O)CSc2ncc(C(=O)Nc3ccc(F)cc3)c(=O)n2C)cc1	HT1080 IDH1KD tx inconclusive, IL-1B inflam inh -59, TDP1 cell CPT 18µM, TDP1 cell noCPT 21µM
